Measurements as given in PubChem BioAssay (Tox21).
Results filed as inconclusive are left out. A call without a number means that no potency is given here. Active and inactive are the calls of the source. Calls follow the shape of the dose curve; as a rule, active = well fitted activation curve with a large enough effect in the signal ratio in the repeat runs, with a control signal flat (not every such curve was filed as active); inconclusive = weak or mixed curves; inactive = flat fitted curve, though single readings scatter; the % refers to the signal ratio.

Assay: qHTS assay for small molecule activators of the heat shock response signaling pathway (AID 743210)
Conditions: HeLa HSE-bla reporter, beta-lactamase ratio, 5 h; series mostly up to 62.6 µM
Text: U.S. Tox21 Program National Center for Advancing Translational Sciences [NCATS] NIH Chemical Genomics Center [NCGC] U.S. Environmental Protection Agency [EPA] National Institutes of Environmental Health Sciences [NIEHS] National Toxicology Program [NTP] U.S. Food and Drug Administration [FDA] Tox21 Assay Overview: Various chemicals, environmental and physiological stress conditions may lead to the activation of heat shock response/ unfolded protein response (HSR/UPR). There are three heat shock transcription factors (HSFs) (HSF-1, -2, and -4) mediating transcriptional regulation of the human HSR. To identify the compounds that activate HSR signaling, HSE-bla HeLa cell line (Invitrogen, Carlsbad, CA, USA) containing a beta-lactamase reporter gene under the control of the heat shock response elements was used to screen the Tox21 10K compound library.
Tox21 Assay Protocol Summary: The CellSensor HSE-bla HeLa cells (Invitrogen, Carlsbad, CA, USA) were dispensed at 1500 cells/6uL/well into 1536-well black wall/clear bottom plates using a Multidrop combi (Thermo Fisher Scientific, Waltham, MA) dispenser. After the assay plates were incubated at 37 C and 5% CO2 overnight, 23 nL of compounds dissolved in DMSO, positive controls or DMSO only was transferred to the assay plate by a Pintool station (Kalypsys, San Diego, CA). The plates were incubated at 37 C for 5 h. After 1 uL of LiveBLAzerTM B/G FRET substrate was added using a Flying Reagent Dispenser (Beckman Coulter, Indianapolis, IN, USA), the plates were incubated at room temperature for 2.5 h, and fluorescence intensity was measured by an Envision plate reader (PerkinElmer, Shelton, CT).

| Structure (SMILES) | Potency |
| --- | --- |
| CCOC(=O)c1ncn2c1CN(C)C(=O)c1c(I)cccc1-2 | inactive |
| CCCCCCCCSC(=O)Oc1cc(Cl)nnc1-c1ccccc1 | inactive |
| COP(=O)(O)OC | inactive |
| CC(=O)OCC1=C(C(=O)O)N2C(=O)[C@@H](N)[C@H]2SC1 | inactive |
| O=S1(=O)OCCO1 | inactive |
| O=C(Cl)C(Cl)Cl | inactive |
| C#CCOC(=O)/C=C(C)/C=C/CC(C)CCCC(C)C (stereo not given) | inactive |
| CCCOC(=O)Cc1ccc(OCC(=O)N(CC)CC)c(OC)c1 | inactive |
| CCNP(=S)(OC)O/C(C)=C/C(=O)OC(C)C (stereo not given) | inactive |
| CC(C)(C1CCC(O)CC1)C1CCC(O)CC1 (stereo not given) | inactive |
| ClCOCCl | inactive |
| O=C1CC(=O)NC(=O)N1 | inactive |
| C=CCc1cc(OC)c2c(c1)OCO2 | inactive |
| CCOC(=O)Nc1cccc(OC(=O)Nc2ccccc2)c1 | inactive |
| Cc1ccc2cc(C)ccc2c1 | inactive |
| CCN(CC)CCOC(=O)C(O)(c1ccccc1)c1ccccc1 | inactive |
| CC(C)c1ccc(O)cc1 | inactive |
| CNC(=O)Oc1ccccc1C(C)C | inactive |
| O=C/C=C/c1ccco1 | inactive |
| OCC(Cl)CCl (stereo not given) | inactive |

| Structure (SMILES) | Potency |
| --- | --- |
| CCCOc1nn(C(=O)NS(=O)(=O)c2ccccc2C(=O)OC)c(=O)n1C | inactive |
| CCC(C)(C#N)N=NC(C)(C#N)CC (stereo not given) | inactive |
| CCOC(=O)N(C)N=O | inactive |
| CCOC(=O)COc1ccc(Cl)cc1Cl | inactive |
| CCN(CCO)CCO | inactive |
| COC1=CC(=O)O[C@@H](/C=C/c2ccccc2)C1 | inactive |
| CCC1(CC)C(=O)C=CNC1=O | inactive |
| C[N+]1(C)CCCCC1 | inactive |
| COC(=O)[C@@H](N)CCCN/C(N)=N/[N+](=O)[O-] | inactive |
| CCC1(c2ccccc2)C(=O)N(COC)C(=O)N(COC)C1=O | inactive |
| O=C(O)c1c(Cl)ccc2cc(Cl)cnc12 | inactive |
| Cn1c(CCCC(=O)O)nc2cc(N(CCCl)CCCl)ccc21 | inactive |
| O=P(O)(O)CN(CP(=O)(O)O)CP(=O)(O)O | inactive |
| COc1cc(CC(C)N)cc(OC)c1OC (stereo not given) | inactive |
| O=c1[nH]c2ccccc2n1C1CCNCC1 | inactive |
| COc1cccc(C=O)c1 | inactive |
| CCOC(=O)C(SP(=S)(OC)OC)c1ccccc1 (stereo not given) | inactive |
| CC(C)[N+](C)(CCC(C(N)=O)(c1ccccc1)c1ccccc1)C(C)C | inactive |
| Clc1nc(Cl)nc(Nc2ccccc2Cl)n1 | inactive |
| O=C(CCl)NCO | inactive |
